Screening data deposited in PubChem BioAssay by The Scripps Research Institute Molecular Screening Center.
DAX1 inh-1: inhibits human nuclear receptor DAX1 | HEK293 Gal4-DAX1 luciferase reporter, luminescence | inhibition, % at 6.75 µM | actives 0.99% (n = 340,000) | AID 504766;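 active = inhibition above the mean over all tested compounds plus 3 SD, cut at about 4.2% in these data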;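 also: inhibition shows as a rise in luminescence from relieved DAX1 repression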
Target sequence (P51843 207-470 limits assumed): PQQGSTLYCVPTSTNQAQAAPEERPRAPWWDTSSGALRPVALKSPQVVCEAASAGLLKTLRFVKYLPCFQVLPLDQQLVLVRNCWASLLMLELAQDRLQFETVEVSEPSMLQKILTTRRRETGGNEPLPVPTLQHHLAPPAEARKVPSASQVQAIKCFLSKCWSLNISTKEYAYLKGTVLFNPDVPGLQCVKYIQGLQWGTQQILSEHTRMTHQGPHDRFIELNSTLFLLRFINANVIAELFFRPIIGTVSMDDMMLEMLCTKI
hcDAF-12 act: H. contortus DAF-12 activation, primary screen; HEK293 hcDAF-12 lit1-tk-luc reporter, luminescence; 0% DMSO, 100% Δ7-dafachronic acid; activation, % at 6.8 µM; actives 1.4% (n = 370,000);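 active = activation above the mean of all tested compounds plus 3 SD, cut at about 5.5% in these data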
ssDAF-12 act: activators of S. stercoralis DAF-12 nuclear receptor. HEK293 ssDAF-12/GRIP1 lit1-tk-luc reporter, luminescence; % of 3 µM dafachronic acid response. activation, % at 6.8 µM. actives 1% (n = 370,000). AID 652126;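 active = activation above the mean over all tested compounds plus 3 SD, cut at about 0.9% in these data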
DAX1 inh-2: inhibitors of DAX1 repression of SF-1 activated StAR promoter | HEK293T StAR-luciferase reporter, SF-1/DAX-1 repression relief | inhibition, % at 6.8 µM | actives 1.1% (n = 370,000);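 active = inhibition above the mean over all tested compounds plus 3 SD, cut at about 3.6% in these data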;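 also: higher inhibition means more luminescence from relief of DAX-1 repression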
hgDAF-12 ag: hgDAF-12 agonism, primary luciferase screen; HEK293 GAL4-hgDAF12 UAS-luciferase reporter, agonist luminescence; normalized to butyrate control; activation, % at 6.8 µM; actives 1.8% (n = 370,000); AID 687014;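 active = activation above a cutoff set at the mean of all screened compounds plus 3 SD, cut at about 10% in these data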
hgDAF12 conf: hgDAF-12 agonism, confirmation assay. activation, % at 6.8 µM. actives 80% (n = 3,300). HEK293 GAL4-hgDAF12 luciferase reporter, agonist mode; percent of butyrate response. shares compounds with hgDAF-12 ag;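 active = mean activation over triplicate wells above the hit cutoff derived from the earlier primary screen, cut at about 11% in these data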
LXRb DAF12 ctr: activates human LXR-beta, counter-screen for DAF-12 agonists | shares compounds with hgDAF-12 ag | HEK293 Gal4-LXR luciferase reporter, 24 h | activation, % at 6.8 µM | 3,300 tested, under 10 active;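 active = mean activation of the triplicate above a set limit carried over from the primary screen, none filed active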
Target sequence (P55055 whole entry, looked up, the tested form may be a part): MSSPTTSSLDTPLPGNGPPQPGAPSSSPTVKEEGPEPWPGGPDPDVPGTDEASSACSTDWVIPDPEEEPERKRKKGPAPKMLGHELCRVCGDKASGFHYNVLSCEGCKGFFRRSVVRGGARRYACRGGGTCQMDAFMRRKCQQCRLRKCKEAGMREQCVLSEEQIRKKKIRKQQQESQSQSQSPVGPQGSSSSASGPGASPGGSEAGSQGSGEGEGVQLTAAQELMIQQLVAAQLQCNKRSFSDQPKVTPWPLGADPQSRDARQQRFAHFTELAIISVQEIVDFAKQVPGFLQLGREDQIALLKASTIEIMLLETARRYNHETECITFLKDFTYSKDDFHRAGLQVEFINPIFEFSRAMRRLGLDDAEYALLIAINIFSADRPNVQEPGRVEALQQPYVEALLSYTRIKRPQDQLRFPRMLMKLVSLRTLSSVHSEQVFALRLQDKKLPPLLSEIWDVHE
Large screens that a line does not name were inactive (follow-up assays come after a bar, where shown). Shown are actives, neighbours in structure and some others; about 4.1% of the full set was active somewhere.

CNc1nc(N)c([N+](=O)[O-])c(Nc2ccccc2)n1	none (no result: DAX1 inh-1, DAX1 inh-2)
Cn1nnnc1SCC(=O)Nc1nc2c(s1)CCCC2	hcDAF-12 act 6.4, DAX1 inh-2 3.7, hgDAF-12 ag 13 | hgDAF12 conf 16 | LXRb DAF12 ctr inactive
CCOC(=O)COn1c(=O)c(-c2ccc(F)cc2)[n+]([O-])c2ccccc21	none
O=C(CSc1nnc(-c2ccc(O)cc2)o1)Nc1ccccc1	hgDAF-12 ag 16 | hgDAF12 conf 14 | LXRb DAF12 ctr inactive
CCC[C@H]1[C@@H](NCC2CCCCC2)CC[C@@]23CCCN2C(=O)CCC[C@@H]13	none (no result: DAX1 inh-1, DAX1 inh-2)
Fc1ccccc1CSc1nnc(-c2ccccc2)o1	hgDAF-12 ag 17.8 | hgDAF12 conf 14.3 | LXRb DAF12 ctr inactive
Cc1ccccc1OCc1nc2ccccc2[nH]1	hgDAF-12 ag 19.1 | hgDAF12 conf 17.4 | LXRb DAF12 ctr inactive
O=C(Nc1ccc(Cl)cc1)OCc1cn(-c2ccc(Cl)cc2)nn1	none
Fc1ccccc1CSc1nnc(-c2cccnc2)o1	DAX1 inh-1 4.6, hgDAF-12 ag 14.5 | hgDAF12 conf 10.6 | LXRb DAF12 ctr inactive
O=C(Nc1ccc2c(c1)CCC2)c1cccs1	ssDAF-12 act 1.2, hgDAF-12 ag 15.9 | hgDAF12 conf 17.3 | LXRb DAF12 ctr inactive
Cc1cc(/C=N/NC(=O)c2ccoc2C)cc(C)c1O	DAX1 inh-1 4.8, DAX1 inh-2 4.3, hgDAF-12 ag 18 | hgDAF12 conf 14 | LXRb DAF12 ctr inactive
CCC(=O)NCc1csc(-c2cccs2)n1	none
O=C(C=Cc1ccc2c(c1)OCO2)c1ccccc1	hgDAF-12 ag 13.4 | hgDAF12 conf 10.8 | LXRb DAF12 ctr inactive
CC(C)c1ccc(/C=N/NC(=O)c2cccc(Cl)c2)cc1	hgDAF-12 ag 15 | hgDAF12 conf 24 | LXRb DAF12 ctr inactive
COC(=O)C1CCN(C(=O)CN2CCC(C(=O)c3ccc(C)cc3)CC2)CC1	none (no result: DAX1 inh-1)
Cc1ccc(-c2onc3ccc(C(=O)/C=C/N(C)C)cc23)cc1	none
O=S1(=O)c2ccc(Br)cc2OC[C@@H](Cc2ccccc2)N1Cc1cn(CC2CCCCC2)nn1	none (no result: DAX1 inh-1)
COc1ccccc1C(=O)N/N=C(\C)CC(=O)Nc1ccccc1NC(C)=O	none
CSc1ccc(/C=N/NC(=O)c2cccc(O)c2)cc1	DAX1 inh-2 4.1, hgDAF-12 ag 15 | hgDAF12 conf 18 | LXRb DAF12 ctr inactive
CCN(C(=O)CSc1nnc(-c2cccc(F)c2)n1N)c1c(N)n(Cc2ccccc2)c(=O)[nH]c1=O	hgDAF-12 ag 19 | hgDAF12 conf inactive | LXRb DAF12 ctr inactive
O=C(Nc1cccc2ccccc12)OCc1ccccc1	hgDAF-12 ag 16.9 | hgDAF12 conf inactive | LXRb DAF12 ctr inactive
COc1ccc(NC(=S)Nc2ncccc2C)cc1OC	hgDAF-12 ag 20.8 | hgDAF12 conf inactive | LXRb DAF12 ctr inactive
c1ccc(OCc2nc(-c3cccs3)no2)cc1	hgDAF-12 ag 15.6 | hgDAF12 conf 12.9 | LXRb DAF12 ctr inactive
C[C@H](CO)N1C[C@H](C)[C@@H](CN(C)C(=O)C2CC2)OCc2cnnn2CCCC1=O	none
Fc1ccc(OCc2nc(-c3cccs3)no2)cc1	hgDAF-12 ag 16.2 | hgDAF12 conf 12.1 | LXRb DAF12 ctr inactive
CC(C)(C)C(=O)NC(=S)Nc1cccc(C(=O)O)c1	DAX1 inh-2 4.3, hgDAF-12 ag 14.2 | hgDAF12 conf 13.2 | LXRb DAF12 ctr inactive
Cc1ccc(SCc2nc3ccccc3[nH]2)cc1	hgDAF-12 ag 13.8 | hgDAF12 conf 11.5 | LXRb DAF12 ctr inactive
Cc1ccc(NC(=O)COC(=O)C2=COCCO2)cc1	none
COCc1cc(=O)[nH]c(-c2csc(C)n2)n1	none
CC(C)(C)C(=O)N/C(N)=N/c1nc2ccccc2o1	DAX1 inh-1 4.8, ssDAF-12 act 1.5, hgDAF-12 ag 13.3 | hgDAF12 conf 14.9 | LXRb DAF12 ctr inactive
CCn1c(=O)c(C(=O)CN2CCOCC2)c(N)n(Cc2ccccc2)c1=O	none
CC(=O)NCCC(=O)Nc1nc(-c2c[nH]c3ccccc23)cs1	none
Cc1cc(NCC(=O)Nc2ccc(C)c(S(=O)(=O)N3CCOCC3)c2)ccc1Br	none
O=C(Nc1ccccc1)c1cc(C2CCCN(C(=O)c3cccs3)C2)on1 (stereo not drawn)	hgDAF-12 ag 14 (no result: DAX1 inh-1) | hgDAF12 conf 13 | LXRb DAF12 ctr inactive
Cc1occc1C(=O)N/N=C/c1cccc2ccccc12	hcDAF-12 act 5.8, ssDAF-12 act 1.0, hgDAF-12 ag 21 | hgDAF12 conf 14 | LXRb DAF12 ctr inactive
Clc1ccc(-n2cc(COCc3ccccc3)nn2)cc1	DAX1 inh-2 3.8, hgDAF-12 ag 21 | hgDAF12 conf 11 | LXRb DAF12 ctr inactive
COc1cccc(NC(=O)c2cnn(-c3ccccc3)c2C)c1	hcDAF-12 act 6.3, ssDAF-12 act 1.2, hgDAF-12 ag 18 | hgDAF12 conf 14 | LXRb DAF12 ctr inactive
CC(COc1cccc(F)c1)CN1CCC(C(O)(c2ccccc2)c2ccccc2)CC1 (stereo not drawn)	none (no result: DAX1 inh-1)
CCOC(=O)C(C(=O)OCC)C(Nc1cccc(Br)c1)c1ccccc1 (stereo not drawn)	none
N#Cc1c(NC(=O)CSc2nnc(-c3ccccc3)o2)sc2c1CCCC2	none (no result: hcDAF-12 act, ssDAF-12 act, DAX1 inh-2, hgDAF-12 ag)
C=C(C)CN(CC)C(=O)CCc1nnc(CCCc2ccccc2)o1	hgDAF-12 ag 17.4 | hgDAF12 conf 11.9 | LXRb DAF12 ctr inactive
Cc1cc(OCC(=O)N2CCOCC2)ccc1[N+](=O)[O-]	DAX1 inh-1 5.2, hgDAF-12 ag 15.1 | hgDAF12 conf inactive | LXRb DAF12 ctr inactive
O=C(/C=C/c1ccccc1)C1C(=O)c2ccccc2C1=O	hgDAF-12 ag 21.6 | hgDAF12 conf 11.6 | LXRb DAF12 ctr inactive
Cc1occc1C(=O)N/N=C/c1ccc2c(c1)OCO2	hcDAF-12 act 5.7, hgDAF-12 ag 16 | hgDAF12 conf 21 | LXRb DAF12 ctr inactive
CC1(C(=O)OCC(=O)c2c[nH]c3ccccc23)CC1(Cl)Cl (stereo not drawn)	ssDAF-12 act 1.6, hgDAF-12 ag 14 | hgDAF12 conf 15 | LXRb DAF12 ctr inactive
CCn1c(/C=C\c2ccccc2C)nc2ccccc2c1=O	none
Cn1nnnc1SCc1csc(Nc2ccccc2)n1	none
COc1cccc(CNc2nc3ccccc3n2C)c1O	ssDAF-12 act 1.8, hgDAF-12 ag 15 | hgDAF12 conf 19 | LXRb DAF12 ctr inactive
O=C(Nc1ccc2c(c1)OCCO2)c1cccc2nc3ccccc3nc12	none
CNC[C@H]1OCc2cnnn2CCCC(=O)N([C@@H](C)CO)C[C@@H]1C	none (no result: DAX1 inh-1)
CNc1cc(-c2ccc(C(=O)OC)cc2)ncn1	none (no result: DAX1 inh-1)
Cc1ccc(NC(=O)COc2ccccc2C(=O)Nc2ccccc2)cc1Cl	none
COc1ccc(NC(=O)CCCC(=O)c2ccccc2)cc1OC	none
COc1ccc2nc3cc(Cl)ccc3c(C#N)c2c1	none
Cc1cc(C(=O)Nc2ccc3c(c2)CCC3)ccc1[N+](=O)[O-]	hgDAF-12 ag 14.1 (no result: DAX1 inh-1) | hgDAF12 conf 16.6 | LXRb DAF12 ctr inactive
O=C(NCCc1ccc2c(c1)OCO2)c1cc(-c2ccccc2)c(N2CCOCC2)s1	none (no result: DAX1 inh-1)
C[C@@H]1NS(=O)(=O)c2cccc(Cl)c2O[C@@H]1c1ccccc1	none (no result: DAX1 inh-1)
